Sampled rows, rich in hits. Any-hit rate of the full collection: about 0.92%.
BLM inh: Bloom syndrome helicase (human) inhibition; AID 2528; P54132; 350,000 compounds, 0.2% hits; recombinant BLM DNA unwinding, fluorescence dequenching; Potency, µM (series often up to 56.1 µM), for the others: top-dose activity change, negative = inhibition, actives largely listed as inhibitors;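 note: plate controls were vehicle for no effect and no enzyme for full effect; nearly all actives have a fitted effect of over 35% in size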
L3MBTL1 inh: L3MBTL1 (human) inhibition; AlphaScreen L3MBTL1–H3K9me1 peptide binding; Potency, µM (titrated, usually from 57.1 µM), without a hit: at the top dose activity, negative = inhibition, hits mostly inhibitors; 230,000 compounds, 0.66% hits; AID 485360; note: nearly all actives have a fitted effect of over 60% in size
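Displacement of a biotinylated histone H3(1-15) peptide monomethylated at Lys9 (75 nM) from L3MBTL1 (50 nM) was measured by AlphaScreen after a 30 min room-temperature compound incubation; cefsulodin titration served as intraplate control.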
WRN helicase inh: blocks human WRN helicase; WRN helicase unwinding, fluorescent forked duplex, kinetic; Potency, µM (series often up to 114 µM), for inactives: at the top dose activity change, negative = inhibition, most hits filed as inhibitors; 360,000 compounds, 0.46% hits; AID 651768; note: nearly all actives have a fitted effect of over 55% in size
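Kinetic fluorescence helicase assay: unwinding of a quenched forked DNA duplex (100 nM final) with 2 mM ATP final raises red fluorescence (525/598 nm). Compounds sat 15 min at room temperature with 20 nM WRN beforehand.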
RECQ1 inh: blocks DNA unwinding by human RECQ1 | RECQ1 DNA unwinding, red fluorescence kinetic read | 240,000 compounds, 0.54% hits | P46063 | Potency, µM (titrated, usually from 57.3 µM), for the others: at the top dose activity, negative = inhibition, most hits filed as inhibitors | AID 2549;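 note: plate controls were vehicle for no effect and no enzyme for full effect; nearly all actives have a fitted effect of over 30% in size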
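RECQ1T1 50 nM; forked duplex (20 bp + 30-nt ss tails) 200 nM, ATP 2 mM final; pH 8.0, 2 mM MgCl2, 2.5 ug/ml poly(dI-dC); 15 min compound preincubation; discontinuous kinetic read over 2 h at RT.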
APEX1 inh: inhibitors of human APE1 endonuclease. 350,000 compounds, 0.35% hits. Potency, µM (titrated, usually from 65.8 µM), for inactives: at the highest dose activity change, negative = inhibition, hits mostly inhibitors. recombinant APE1, TAMRA/BHQ-2 abasic DNA cleavage fluorescence. AID 2517;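 note: plate controls were vehicle for no effect and reference inhibitor for full effect; nearly all actives have a fitted effect of over 55% in size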
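APE1 at 0.75 nM preincubated 15 min at room temperature with compound. Reaction then started with 50 nM double-stranded THF-abasic substrate labelled with TAMRA/BHQ-2, and 525/598 nm fluorescence read kinetically. Activity taken as third-minus-first read difference, normalized to DMSO and NSC13755 controls.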
* = called active by the depositor; i = inactive; ? = inconclusive; . = no result shown; [ ] = dose if it differs, or a comment. Calls come from the whole dose curve; as a rule, active = well fitted curve in the direction sought with a large enough effect; inconclusive = small, poorly fitted or top-dose-only effect, or another doubt; inactive = no such curve, though single readings can be large; an effect the other way counts as inactive or inconclusive. Unless noted, % is set by controls: 0 for no effect and ±100 for the full control effect; potency is the fitted concentration of half-maximal effect.

SMILES | BLM inh | L3MBTL1 inh | WRN helicase inh | RECQ1 inh | APEX1 inh
CCC12CCN(Cc3ccc(F)cc3)CC1Oc1c(O)cccc12 (stereo not drawn) | . | . | . | . | 20%
c1ccc2cc3c(cc2c1)-c1cccc2cccc-3c12 | . | . | . | -1% | -1%
Cc1cc(/C=C2/C(=O)NC(=O)N(C)C2=O)c(C)n1-c1ccccc1 | -6% | -1% | 1%[57.1 µM] | i | -8%
C/C=C1/C[N@@+]2(C)CC[C@]34C(=C(C=O)[C@H]1C[C@H]32)Nc1ccccc14 | . | . | . | 1% | 3%
CCOc1ccccc1N1C(=O)NC(=O)/C(=C/c2ccc3c4c(cccc24)CC3)C1=O | -3% | -2% | 50µM* | -4% | -2%
O=C1NC(=O)N(Cc2cccs2)C(=O)/C1=C/c1ccc(N2CCOCC2)cc1 | 0% | . | 56µM* | -7% | 1%
CN(C)c1ccc(C=C2C(=O)NC(=O)NC2=O)cc1[N+](=O)[O-] | -2% | -10% | ? | -1% | -4%
CN1/C(=C\C=C2C(=O)NC(=S)NC2=O)C(C)(C)c2ccccc21 | -29% | 4% | 14% | -1% | 3%
CN1C(=O)NC(=O)/C(=C/c2ccc([N+](=O)[O-])o2)C1=O | -8% | 25µM* | ? | i | ?
Nc1c([N+](=O)[O-])ccc(Oc2ccccc2)c1Cl | -6% | . | . | -2% | -2%
COc1cc(/C=C2\C(=O)NC(=O)N(c3ccccc3)C2=O)cc(OC)c1OC | -3% | . | 50µM* | -13% | -2%
COc1ccc(/C=C2/C(=O)NC(=O)N(c3ccc(C)c(C)c3)C2=O)cc1CN1C(=O)c2ccccc2C1=O | -4% | 2% | 40µM* | -6% | 0%
Cc1ccccc1N1C(=O)/C(=C/c2ccco2)C(=O)NC1=S | 0.89µM* | . | . | . | 0.075µM*
Cc1cc(C)cc(N2C(=O)NC(=O)/C(=C\C=C\c3ccco3)C2=O)c1 | 2% | ? | 50µM* | 14µM* | 12%
Clc1cccc(C(Cl)(Cl)Cl)n1 | . | . | . | 16% | 19%
O=[N+]([O-])c1ccc(N2CCCCCC2)c2nonc12 | -22% | -14% | 22µM* | . | -55%
CN1C(=O)[C@]23CC4=CC=C[C@H](O)[C@H]4N2C(=O)[C@@]1(CO)SS3 | -2% | . | . | 9% | -2%
Cc1ccc(N2C(=O)NC(=O)/C(=C/C=C/c3ccco3)C2=O)cc1 | 5% | ? | 45µM* | 20µM* | ?
CCCCn1c(NC(=O)c2ccc(Br)o2)c(C(=O)OCC)c2nc3ccccc3nc21 | 22µM* | -24% | ? | -1% | 6%
O=C1C[C@@H](c2ccc(O)cc2)Oc2cc(O)cc(O)c21 | 1% | 9% | 3% | -3% | -2%
CCOc1ccc(N2C(=O)NC(=O)/C(=C\c3ccccc3[N+](=O)[O-])C2=O)cc1 | 0% | -1% | -6% | -3% | -4%
COC(=O)C1=C(C(=O)OC)C2OC1c1cc3ccccc3cc12 | . | . | 40µM* | . | .
CC[C@H](C)[C@H]1O[C@]2(C=C[C@@H]1C)C[C@@H]1C[C@@H](C/C=C(\C)[C@@H](O[C@H]3C[C@H](OC)[C@@H](O[C@H]4C[C@H](OC)[C@@H](O)[C@H](C)O4)[C@H](C)O3)[C@@H](C)/C=C/C=C3\CO[C@@H]4[C@H](O)C(C)=C[C@@H](C(=O)O1)[C@]34O)O2 | . | . | . | . | 4%
C=CC(N)=O | . | . | . | -19% | 2%
CCOC(=O)C(SP(=S)(OC)OC)c1ccccc1 (stereo not drawn) | 2% | . | . | -12% | -3%
SMILES | BLM inh | L3MBTL1 inh | WRN helicase inh | RECQ1 inh | APEX1 inh
O=c1[nH]sc2cc(F)ccc12 | 3% | . | 32µM* | -2% | 0%
CCSC(=O)Cl | . | . | . | -2% | 0%
C[C@@H]1CC[C@@]2(OC1)O[C@H]1[C@@H](O)[C@H]3[C@@H]4CC[C@H]5C[C@@H](O[C@@H]6O[C@H](CO)[C@H](O[C@@H]7O[C@H](CO)[C@@H](O)[C@H](O[C@@H]8OC[C@@H](O)[C@H](O)[C@H]8O)[C@H]7O[C@@H]7O[C@H](CO)[C@@H](O)[C@H](O[C@@H]8O[C@H](CO)[C@@H](O)[C@H](O)[C@H]8O)[C@H]7O)[C@H](O)[C@H]6O)[C@H](O)C[C@]5(C)[C@H]4CC[C@]3(C)[C@H]1[C@@H]2C | . | . | . | -9% | 14%
CCC12CCN(CC3CC3)CC1Oc1c(C)cccc12 (stereo not drawn) | . | . | . | . | 8%
O=c1c2ccccc2nc(/C=C/c2ccccc2)n1-c1ccc(O)cc1 | -6% | . | -11% | . | -5%
COc1ccc(CN2C(=O)NC(=O)/C(=C/c3cc(OC)c(OC)c(OC)c3)C2=O)cc1 | -2% | . | 45µM* | -6% | 2%
O=C(O)c1cccc2c1NC(c1cccc([N+](=O)[O-])c1)C1CC(Sc3ccccc3[N+](=O)[O-])C(Cl)C21 (stereo not drawn) | -29% | 20µM* | -32% | i | -10%
CCCBr | . | . | . | 12% | 1%
CCOc1ccc(N2C(=O)/C(=C\c3cccs3)C(=O)NC2=S)cc1 | -4% | 25µM* | 40µM* | -21% | -6%
Cc1ccc(N2C(=O)NC(=O)/C(=C/c3ccoc3)C2=O)cc1 | 16µM* | . | 32µM* | 13µM* | 1.6µM*
O=C1C(I)=CC(=C(c2cc(I)c(O)c(I)c2)c2ccccc2C(=O)O)C=C1I | 16µM* | . | . | . | ?
O=C1NC(=S)N(c2ccccc2F)C(=O)/C1=C\c1cccs1 | 4% | 2% | 50µM* | ? | -5%
CC1(C)CC(=O)C2=C(C1)OC(N)=C([N+](=O)[O-])C2c1ccc(C#N)s1 (stereo not drawn) | -2% | -9% | -10% | 28µM* | ?
CCC12CCN(CCc3ccc([N+](=O)[O-])cc3)CC1Oc1c(O)cccc12 (stereo not drawn) | . | . | . | . | -1%
CC[N+](C)(CC)CCCCOc1ccc2c(c1)C(=O)c1cc(OCCCC[N+](C)(CC)CC)ccc1-2 | -29% | 3% | 40µM* | -13% | -5%
NP(=O)(OCCCc1ccccc1)Oc1ccc(Cl)cc1 (stereo not drawn) | -3% | 14µM* | -1% | . | 26%
CC(C)c1ccc(N2C(=O)NC(=O)/C(=C/C=C/c3ccco3)C2=O)cc1 | -21% | ? | 50µM* | ? | ?
COC1=CC(=O)OC(CCc2ccccc2)C1 (stereo not drawn) | . | . | . | -14% | -7%
ClC=CCl | . | . | . | -6% | 15%
CCCCOC(C)=O | . | . | . | 0% | 2%
CCc1ccc(/C=C(/C#N)C(N)=S)cc1 | 0% | -4% | -9% | 14% | -3%
Cn1cccc1/C=C1/C(=O)NC(=S)N(Cc2ccc(F)cc2)C1=O | ? | . | 56µM* | 25µM* | ?

From PubChem BioAssay
